Screening results as filed in PubChem BioAssay.
RE007 growth inh: less growth of the S. pombe RE007 Vpr strain; S. pombe RE007 Vpr strain, BacTiter-Glo ATP luminescence, 24 h; Potency, µM (doses to about 92.2 µM), hits mostly inhibitors; 360,000 tested, 0.21% active; active = well fitted falling curve with a large enough effect; inconclusive = small, poorly fitted or top-dose-only effect; inactive = no such curve, though single readings can be large or run the other way; note: nearly all actives have a fitted effect of over 50% in size
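Fission yeast strain RE007, carrying one chromosomally integrated HIV-1 vpr copy, was seeded at OD 0.01 in PMG+AL medium with 23 nL pinned compound. After 24 h at 30 °C and 99% humidity, viability was read by BacTiter-Glo luminescence.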
TbPYK inhibitor: inhibitors of Trypanosoma brucei pyruvate kinase | Q57TT1 | TbPYK enzyme, Kinase-Glo Plus ATP luminescence, 45 min | Potency, µM (doses to about 76.8 µM), actives largely listed as inhibitors | 410,000 tested, 0.12% active; note: nearly all actives have a fitted effect of over 50% in size
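Luminescent Kinase-Glo Plus end-point after 45 min room-temperature reaction of T. brucei pyruvate kinase started with 130 uM ADP (final). Buffer TEA 50 mM pH 7.2 with KCl, MgCl2, BSA, Tween-20; titration-based qHTS with fitted concentration-effect curves.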
LmPK inh: LmPK (Leishmania mexicana) enzyme inhibition. 290,000 tested, 0.37% active. Q27686. Potency, µM (highest dose often 57.5 µM), hits mostly inhibitors. purified LmPK, Kinase-Glo ATP luminescence, 1 h
Target sequence (Q27686 whole entry, looked up): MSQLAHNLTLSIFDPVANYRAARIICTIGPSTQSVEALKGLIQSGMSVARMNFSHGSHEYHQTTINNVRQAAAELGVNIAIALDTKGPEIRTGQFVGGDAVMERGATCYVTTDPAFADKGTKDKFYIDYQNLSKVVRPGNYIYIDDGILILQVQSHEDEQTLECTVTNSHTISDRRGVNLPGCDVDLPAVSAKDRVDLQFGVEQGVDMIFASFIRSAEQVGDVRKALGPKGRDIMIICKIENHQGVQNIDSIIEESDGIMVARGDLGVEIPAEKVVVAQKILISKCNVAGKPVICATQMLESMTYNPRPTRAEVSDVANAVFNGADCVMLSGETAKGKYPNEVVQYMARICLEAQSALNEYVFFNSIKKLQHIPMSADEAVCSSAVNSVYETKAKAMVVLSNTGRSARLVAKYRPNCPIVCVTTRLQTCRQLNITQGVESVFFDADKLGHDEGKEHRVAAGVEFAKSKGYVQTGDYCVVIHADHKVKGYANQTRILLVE
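qHTS format; LmPK 0.1 nM; substrates PEP 0.5 mM and ADP 0.1 mM. One-hour room-temperature incubation, then coupled luciferase luminescence; 0.5 nM enzyme wells mark activation.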
Sm TGR block: blocks Schistosoma mansoni thioredoxin glutathione reductase. 360,000 tested, 3% active. Q962Y6. Potency, µM (doses to about 114 µM), hits mostly inhibitors. purified TGR, DTNB reduction, TNB absorbance 405 nm; note: nearly all actives have a fitted effect of over 60% in size
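First, TGR (20 nM dispensed) and NADPH were mixed with compound. Second, a 15 min room-temperature incubation followed. Third, further NADPH and then DTNB were added to start the reaction. Finally, TNB absorbance was monitored kinetically.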
Each line names hits and unclear results; the compound was inactive in the other large screens. Hits are enriched below; roughly 3% of the tested compounds scored in any of these assays. Unless noted, calls come from the whole dose curve; as a rule, active = well fitted curve in the direction sought with a large enough effect; inconclusive = small, poorly fitted or top-dose-only effect, or another doubt; inactive = no such curve, though single readings can be large; an effect the other way counts as inactive or inconclusive.

COc1ccc(S(=O)(=O)NCCS(=O)(=O)N2CCN(c3ccccc3)CC2)cc1OC	none (no result: RE007 growth inh, LmPK inh)
CCOC(=O)C1=CC[C@@H](c2ccco2)N(S(=O)(=O)c2ccc(C)cc2)[C@H]1C(=O)OCC	Sm TGR block 31.6µM (no result: LmPK inh)
O=C(CCn1ccc2cc(S(=O)(=O)N3CCCC3)ccc21)NCc1cccc(Br)c1	none (no result: RE007 growth inh, LmPK inh)
CC1CN(c2ccc([N+](=O)[O-])cc2F)CCN1C(=O)c1ccco1 (stereo not given)	RE007 growth inh inconclusive
COc1ccc(-c2nc(CSCC(=O)N3CCc4ccccc4C3)c(C)o2)cc1OC	Sm TGR block 32µM
Cc1ccccc1OCCC(=O)Nc1ccccc1C(=O)NC1CC1	none (no result: LmPK inh)
O=C(COC(=O)/C=C/c1ccco1)NCc1ccc2c(c1)OCO2	Sm TGR block 35.5µM
CC(=O)Nc1ccc2nc(-c3ccccn3)[nH]c2c1	none
Cc1onc(-c2ccccc2)c1C(=O)N(Cc1ccco1)Cc1cccs1	Sm TGR block 17.8µM
COc1ccc(-c2c3c(=O)n(C)c(=O)n(C)c3cn2Cc2cccnc2)cc1	Sm TGR block inconclusive
CCOC(=O)C(=O)NCC(c1ccco1)S(=O)(=O)c1cccs1 (stereo not given)	Sm TGR block 2.5µM (no result: LmPK inh)
Cc1ccc(-c2nn(C)c(=O)c3ccccc23)cc1S(=O)(=O)NCCN1CCOCC1	none
CCOC(=O)c1cc(=O)n2nc(-c3ccccc3F)nc2s1	Sm TGR block 10µM
Cc1cc(C)cc(N(C(C)C(=O)N2CCCC2)S(C)(=O)=O)c1 (stereo not given)	none
CCN1C(=O)c2cccc3c(NS(=O)(=O)c4ccc(NC(C)=O)cc4)ccc1c23	none
O=C1CC(=O)N(Cc2ccco2)C(=S)N1	Sm TGR block 1.78µM
CN(C)S(=O)(=O)c1cc(NC(=O)CN2CCc3ccccc32)ccc1Cl	Sm TGR block 44.7µM
COc1ccc(NC(=S)Nc2cccc([N+](=O)[O-])c2)cc1	Sm TGR block 20µM
S=C(NCc1ccncc1)Nc1ccc(Cl)cc1Cl	Sm TGR block 35.5µM
CCOc1ccccc1NC(=O)N1CCCC(c2nc3c(nnn3Cc3ccc(C)cc3)c(=O)[nH]2)C1 (stereo not given)	none
CC(=O)Cc1nsc(NC(=O)c2ccc(COc3ccccc3)o2)n1	Sm TGR block 45µM
O=C(c1cccs1)n1nc(-c2ccco2)nc1SCc1ccccc1	none
COc1ccc(/C(O)=C2/C(=O)C(=O)N(CCCN(C)C)C2c2ccc(C)o2)cc1Cl (stereo not given)	Sm TGR block 45µM (no result: RE007 growth inh, TbPYK inhibitor)
Clc1ccc(/C=C/c2nc3ccccc3[nH]2)c(Cl)c1	RE007 growth inh 25.1µM, LmPK inh 14.1µM
O=C(Nc1ccncc1)c1cc2ccccc2cc1O	none (no result: LmPK inh)
COc1ccc(S(=O)(=O)n2nc(OC(C)=O)cc2N)cc1	Sm TGR block 25.1µM
Cc1ccc2occ(CN3CCN(Cc4ccccc4)CC3)c(=O)c2c1	none (no result: RE007 growth inh, TbPYK inhibitor)
CCCCN(CC)C(=O)Nc1ccc2c(c1)N(C)C(=O)c1ccccc1S2	none (no result: RE007 growth inh, LmPK inh)
O=C(O)c1cc(=O)c2c3nc4ccccc4oc-3cc(=O)c2[nH]1	none (no result: RE007 growth inh, LmPK inh, Sm TGR block)
CCc1ccccc1NC(=O)CCS(=O)(=O)c1ccc(OC)cc1	Sm TGR block 14µM
O=C(Nc1nc(-c2ccco2)c(-c2ccco2)s1)c1cnccn1	Sm TGR block 14µM (no result: LmPK inh)
C[N+]1(C)CCC(=C2c3ccccc3CC(=O)c3sccc32)CC1	Sm TGR block 28µM
COC(=O)C1(C)NC(c2ccc(Cl)cc2)C2C(=O)N(c3ccccc3)C(=O)C21 (stereo not given)	Sm TGR block inconclusive
C=CCc1cc(C=C2C(=O)N(C)C(=O)N(C)C2=O)cc(OCC)c1OCc1ccccc1	TbPYK inhibitor inconclusive, Sm TGR block 32µM
Oc1cccc(C(Nc2nccs2)c2ccc3cccnc3c2O)c1 (stereo not given)	Sm TGR block 17.8µM
COc1ccc2c(c1)nc(SCC(=O)c1ccc(Br)s1)n2C	Sm TGR block 32µM
CCn1cc(S(=O)(=O)c2ccccc2)c(=O)c2cc(F)c(N3CCCC3)cc21	none (no result: RE007 growth inh, LmPK inh)
CC(C)c1nnc(NC(=O)c2nc(S(=O)(=O)Cc3ccc(F)cc3)ncc2Cl)s1	Sm TGR block 25µM
COc1ccccc1C1C2C(=O)N(c3ccccc3)C(=O)C2ON1c1ccccc1 (stereo not given)	none
CN1C(=O)N(CC(=O)N2CCN(S(=O)(=O)c3ccc(Cl)s3)CC2)C(=O)C12CCCCC2	Sm TGR block 44.7µM (no result: LmPK inh)
CCCCc1cc2c(=O)c(C(=O)OC)c[nH]c2cc1OCc1ccccc1	none (no result: RE007 growth inh, LmPK inh, Sm TGR block)
CCS(=O)(=O)c1ncc(Cl)c(C(=O)Nc2ccc(S(=O)(=O)N3CCCC(C)C3)cc2)n1 (stereo not given)	Sm TGR block 0.35µM
CC(=O)Nc1ccc(Nc2nc(C)cc(C)n2)cc1	none
O=C(CN1C(=O)NC2(CCCCC2)C1=O)N1CCN(S(=O)(=O)c2ccc(Cl)s2)CC1	none (no result: LmPK inh)
CCOC(=O)CN[C@@H](C(=O)N1CC[C@H]1C(=O)NCc1ccc(/C(N)=N/O)cc1)C1CCCCC1	none (no result: RE007 growth inh, LmPK inh, Sm TGR block)
O=C(/C=C/c1ccco1)N1CCc2ccccc21	RE007 growth inh inconclusive, TbPYK inhibitor inconclusive, LmPK inh 7.9µM, Sm TGR block 7.9µM
Cc1ccccc1N1C(=O)C2ON(c3ccccc3)C(c3ccco3)C2C1=O (stereo not given)	Sm TGR block 50µM
c1ccc(-c2nc3cc4ccccc4cc3[nH]2)nc1	RE007 growth inh inconclusive, LmPK inh 16µM
O=S(=O)(NCC(c1cccs1)S(=O)(=O)c1ccccc1)c1ccc(F)cc1 (stereo not given)	Sm TGR block 0.5µM (no result: RE007 growth inh, LmPK inh)
O=C/C=C/c1coc2ccc3ccccc3c2c1=O	none
Cc1cc(=O)[nH]c2nnc(SCC(=O)Nc3ccc(OC(F)(F)F)cc3)n12	none (no result: RE007 growth inh, LmPK inh)
COc1ccc(N2C(=O)NC(=O)/C(=C/c3ccc4c(c3)Cc3ccccc3-4)C2=O)cc1	Sm TGR block inconclusive (no result: RE007 growth inh, TbPYK inhibitor)
CCOC(=O)CSc1nc(N)c(C#N)c(-c2ccc(OC)cc2)c1C#N	none
COc1cc(Cl)c(C)cc1Nc1nc2ccccc2nc1NS(=O)(=O)c1ccccc1	none (no result: RE007 growth inh, LmPK inh)
Cc1cc(=O)c2c(O)c3c(O)cc(=O)c4c3c3c(cc(O)c1c23)C(C)(C)C=4O	none (no result: RE007 growth inh, LmPK inh, Sm TGR block)
COc1ccc(C(=O)N2CCn3c2nc2ccccc23)cc1	none
CN(C)CCCN(C(=O)CCOc1ccccc1)c1nc2ccc(F)cc2s1	Sm TGR block 0.631µM
Cc1ccc(CNC(=O)C(=O)NCC(c2ccco2)S(=O)(=O)c2cccs2)cc1 (stereo not given)	Sm TGR block inconclusive (no result: RE007 growth inh, LmPK inh)
Cc1ccccc1-n1c(-c2cccnc2)n[nH]c1=S	TbPYK inhibitor inconclusive, LmPK inh 11.2µM
O=C(NCC1CC1)c1ccc(Nc2nc3ccc(Br)cc3[nH]2)cc1	TbPYK inhibitor inconclusive, Sm TGR block 3.55µM
Cc1cc(S(=O)(=O)NCC(c2ccco2)S(=O)(=O)c2cccs2)ccc1F (stereo not given)	Sm TGR block inconclusive (no result: RE007 growth inh, LmPK inh)
O=C(CSc1nnc2ccc(-c3ccco3)nn12)Nc1ccccc1F	Sm TGR block 11.2µM (no result: LmPK inh)
